# Test results published in PubChem BioAssay (NCATS).
# Values without a mark were called inactive. Records with an inconclusive call do not appear. Entries that show only a call come without a potency. Calls of active or inactive are those of the source. Unless noted, the call rests on the fitted dose curve; in most records, active means well fitted curve in the direction sought with a large enough effect; inconclusive means small, poorly fitted or top-dose-only effect, or another doubt; inactive means no such curve, though single readings can be large; an effect the other way counts as inactive or inconclusive.
# Assays:
# [1] = biological target: D(1A) dopamine receptor (Homo sapiens) (UniProt P21728); assay: HTS Assay for Allosteric Agonists of the Human D1 Dopamine Receptor: Primary Screen for Agonists (AID 488981)
# Outline: (§1)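 Tetracycline-induced HEK293 Trex D1 cells with forced coupling to calcium, loaded with no-wash calcium dye; kinetic fluorescence read 180 s after compound addition for agonism, then a further 180 s after an EC20 dopamine challenge for potentiation.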
# [2] = biological target: D(1A) dopamine receptor (Homo sapiens) (UniProt P21728); assay: HTS Assay for Allosteric Agonists of the Human D1 Dopamine Receptor: Primary Screen for Potentiators (AID 488982)
# Outline: as §1
# [3] = biological target: D(1A) dopamine receptor (Homo sapiens) (UniProt P21728); assay: HTS Assay for Allosteric Agonists of the Human D1 Dopamine Receptor: Primary Screen for Antagonists (AID 488983);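 further: calcium flux response to an EC80 dopamine challenge measured with no-wash dye; nearly all actives have a fitted effect of over 65% in size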
# Outline: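 Screening of inducible HEK293 T-REx D1 cells: compound first, EC80 dopamine 180 s later, each phase read kinetically for calcium over 180 s.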
# [4] = Validation screen for small molecules that induce genotoxicity in human embryonic kidney (HEK293T) cells expressing luciferase-tagged ELG1 (AID 493106)
# Outline: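 Reporter-gene quantitative HTS in HEK293T cells carrying luciferase-tagged ELG1, whose level climbs under genotoxic stress. Compound exposure lasts 16 hr at 37 °C before luciferase detection.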
# [5] = qHTS for Inhibitors of Cell Surface uPA Generation: Validation Assay (AID 493164);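 further: RAW 264.7 macrophage cells exposed to compound for 18 h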
# Outline: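 RAW 264.7, 4000 cells/well, o/n plating; cpd 7-pt 1:5 dilution 2.45 nM–38.3 uM final; 18 h, 37 C/5% CO2; ATP-Lite, 5 s luminescence exposure.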
# [6] = biological target: Peptidyl-prolyl cis-trans isomerase NIMA-interacting 1 (Homo sapiens) (UniProt Q13526); assay: qHTS Validation Assay to Find Inhibitors of Pin1 (AID 504536; active means well fitted inhibition curve with a large enough effect in the polarisation, with a control signal flat, not every such curve was filed as active; the % refers to the polarisation)
# Outline: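 Fluorescence polarization competition: compounds (titration) displace HiFluor-488-labeled Pin1-1b peptide from Pin1 (0.3 uM final) in pH 7.5 HEPES buffer with DTT, 10 min at room temperature; %Activity normalized to no-enzyme wells, curves fitted.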
# [7] = biological target: Phosphoglycerate kinase, glycosomal (Trypanosoma brucei brucei) (UniProt P07378); assay: qHTS Validation Assay to Find Inhibitors of Phosphoglycerate Kinase (AID 504547)
# Outline: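 PGK activity was coupled to GAPDH (100nM final), which generates the unstable substrate 1,3-bisphosphoglycerate in-well. Reactions ran 60 minutes at room temperature in 100mM TEA pH 7.6, 5mM MgCl2, 0.01% Tween-20, then Kinase-Glo Plus luminescence was read.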
# [8] = biological target: phosphoglycerate mutase (Leishmania major) (UniProt Q4Q090); assay: qHTS Validation Assay to Find Inhibitors of Phosphoglycerate Mutase (AID 504548);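 further: end-point luminescence from Kinase-GloPlus after the PGAM reaction; series mostly up to about 58 µM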
# Outline: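 Inhibition of L. major PGAM was assessed by Kinase-GloPlus luminescence following a 45-minute room-temperature reaction with enzyme at 1.25nM final.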
# [9] = biological target: Ubiquitin carboxyl-terminal hydrolase 1 (Homo sapiens) (UniProt O94782); assay: Inhibitors of USP1/UAF1: Pilot qHTS (AID 504865); further: nearly all actives have a fitted effect of over 35% in size; further: potency means the concentration at half of the fitted maximal effect
# Outline: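 Deubiquitinase activity followed as kinetic rhodamine fluorescence release from 150 nM Ub-Rho. 1 nM USP1/UAF1 with compound, after 15 min room-temperature preincubation, in HEPES pH 7.8 buffer containing TCEP, EDTA, BSA and Tween-20.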
# [10] = qHTS for Inhibitors of ATXN expression: Validation (AID 588378); further: series mostly up to about 57 µM; nearly all actives have a fitted effect of over 75% in size
# Outline: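 Luciferase luminescence (Bright-Glo) from an ATXN2-FFLuc HEK293 line after 24 h compound exposure at 37 °C, preceded by a CellTiter-Fluor fluorescence viability read. Serial dilutions of a reference ATXN2 inhibitor and a luciferase inhibitor served as controls.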
# [11] = biological target: Thyrotropin-releasing hormone receptor (Homo sapiens) (UniProt P34981); assay: qHTS for Small Molecule Agonists and Allosteric Enhancers of Human TRH Receptor: Validation Screen for Agonists (AID 493127;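 active means calcium activation more than 3 SD above the typical response in the agonist read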;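 further: intracellular calcium rise by fluo-8 fluorescence before TRH EC20 addition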); details: TRH receptor agonist cell assay; at 2 µM; active compounds read high
# Outline: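 Gq-coupled calcium mobilization in TRHR cells after compound addition, monitored kinetically with fluo-8 dye on an FDSS reader.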
# [12] = biological target: Galactokinase (Homo sapiens) (UniProt P51570); assay: qHTS Validation Assay for Inhibitors of Human Galactokinase (GALK) (AID 493189)
# Outline: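 Inhibition was measured as remaining ATP, detected by luciferase luminescence after a 1 h room-temperature reaction. Final conditions: 5 nM GALK, 100 uM galactose, 35 uM ATP, pH 8.0 HEPES buffer.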
# [13] = Validation screen for small molecules that induce DNA re-replication in SW480 colon adenocarcinoma cells (AID 504364)
# Outline: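 Cells are treated 48 hr with test compound, stained 40 min with Hoechst at 37 C, and scanned for nuclear fluorescence; compounds inducing re-replication increase nuclei with elevated intensity.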
# [14] = biological target: DNA dC->dU-editing enzyme APOBEC-3G (Homo sapiens) (UniProt Q9HC16); assay: qHTS for inhibitors of Vif-A3G interactions: Validation (AID 588379)
# Outline: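 HeLa cells stably expressing Vif and A3G-eYFP, 700 cells/well, incubated overnight at 37 deg C, then exposed to compound overnight at 37 deg C. Inhibition of Vif-mediated degradation read as increased yellow fluorescence (Ex 488/Em 500-530) by laser-scanning cytometry.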
# [15] = biological target: ATP-dependent 6-phosphofructokinase (Trypanosoma brucei brucei) (UniProt O15648); assay: qHTS Assay to Find Inhibitors of T. brucei phosphofructokinase: hit validation (AID 492961); further: series mostly up to about 51 µM
# Outline: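 Luminescence from ADP-Glo reports ADP generated as T. brucei PFK (1.25 nM) phosphorylates 0.5 mM fructose-6-phosphate using 0.1 mM ATP. Reactions ran 45 min at room temperature, pH 8.0.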
# Sequence of Ubiquitin carboxyl-terminal hydrolase 1 (Homo sapiens) (O94782 whole entry, looked up): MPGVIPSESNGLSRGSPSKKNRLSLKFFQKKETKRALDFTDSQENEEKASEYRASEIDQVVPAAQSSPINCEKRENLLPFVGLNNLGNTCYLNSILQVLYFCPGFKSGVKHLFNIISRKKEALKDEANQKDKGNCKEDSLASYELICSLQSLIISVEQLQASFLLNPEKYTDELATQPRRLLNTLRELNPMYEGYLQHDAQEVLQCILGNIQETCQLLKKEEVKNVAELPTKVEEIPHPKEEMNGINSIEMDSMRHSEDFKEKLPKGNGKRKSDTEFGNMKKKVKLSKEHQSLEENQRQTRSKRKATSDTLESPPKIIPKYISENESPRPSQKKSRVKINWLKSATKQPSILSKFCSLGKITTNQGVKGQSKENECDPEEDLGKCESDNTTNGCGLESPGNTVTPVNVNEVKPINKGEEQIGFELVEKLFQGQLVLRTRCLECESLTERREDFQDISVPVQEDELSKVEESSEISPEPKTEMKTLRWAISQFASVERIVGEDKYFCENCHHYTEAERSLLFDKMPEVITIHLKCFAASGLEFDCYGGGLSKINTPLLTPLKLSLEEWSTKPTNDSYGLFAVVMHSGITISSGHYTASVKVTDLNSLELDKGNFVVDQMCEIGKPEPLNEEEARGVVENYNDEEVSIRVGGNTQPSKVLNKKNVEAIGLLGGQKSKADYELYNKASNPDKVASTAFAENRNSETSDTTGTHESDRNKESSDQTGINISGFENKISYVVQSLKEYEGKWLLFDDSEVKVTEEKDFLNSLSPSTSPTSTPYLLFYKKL
# Sequence of D(1A) dopamine receptor (Homo sapiens) (P21728 whole entry, looked up): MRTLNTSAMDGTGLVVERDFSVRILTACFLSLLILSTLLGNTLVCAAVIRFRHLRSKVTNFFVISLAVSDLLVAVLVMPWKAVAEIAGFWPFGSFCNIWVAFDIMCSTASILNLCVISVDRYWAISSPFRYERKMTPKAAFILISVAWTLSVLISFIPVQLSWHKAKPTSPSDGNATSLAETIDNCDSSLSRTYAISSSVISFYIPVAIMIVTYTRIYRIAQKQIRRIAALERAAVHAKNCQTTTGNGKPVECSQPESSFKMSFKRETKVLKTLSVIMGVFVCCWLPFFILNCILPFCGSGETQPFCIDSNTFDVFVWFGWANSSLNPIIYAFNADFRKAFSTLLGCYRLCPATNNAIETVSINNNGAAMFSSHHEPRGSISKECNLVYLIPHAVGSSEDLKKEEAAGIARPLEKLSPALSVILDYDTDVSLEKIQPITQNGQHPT
# Sequence of DNA dC->dU-editing enzyme APOBEC-3G (Homo sapiens) (Q9HC16 whole entry, looked up): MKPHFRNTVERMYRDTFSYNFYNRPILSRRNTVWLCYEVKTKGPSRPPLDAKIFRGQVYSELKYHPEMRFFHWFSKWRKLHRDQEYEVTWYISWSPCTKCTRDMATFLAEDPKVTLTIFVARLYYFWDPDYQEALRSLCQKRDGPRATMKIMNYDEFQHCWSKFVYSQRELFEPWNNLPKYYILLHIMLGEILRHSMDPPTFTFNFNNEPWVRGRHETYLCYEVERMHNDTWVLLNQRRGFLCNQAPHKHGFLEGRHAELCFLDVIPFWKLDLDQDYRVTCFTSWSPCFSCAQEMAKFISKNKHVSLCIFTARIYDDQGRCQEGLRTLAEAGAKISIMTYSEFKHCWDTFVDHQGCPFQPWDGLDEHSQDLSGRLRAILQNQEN
# Sequence of ATP-dependent 6-phosphofructokinase (Trypanosoma brucei brucei) (O15648 whole entry, looked up): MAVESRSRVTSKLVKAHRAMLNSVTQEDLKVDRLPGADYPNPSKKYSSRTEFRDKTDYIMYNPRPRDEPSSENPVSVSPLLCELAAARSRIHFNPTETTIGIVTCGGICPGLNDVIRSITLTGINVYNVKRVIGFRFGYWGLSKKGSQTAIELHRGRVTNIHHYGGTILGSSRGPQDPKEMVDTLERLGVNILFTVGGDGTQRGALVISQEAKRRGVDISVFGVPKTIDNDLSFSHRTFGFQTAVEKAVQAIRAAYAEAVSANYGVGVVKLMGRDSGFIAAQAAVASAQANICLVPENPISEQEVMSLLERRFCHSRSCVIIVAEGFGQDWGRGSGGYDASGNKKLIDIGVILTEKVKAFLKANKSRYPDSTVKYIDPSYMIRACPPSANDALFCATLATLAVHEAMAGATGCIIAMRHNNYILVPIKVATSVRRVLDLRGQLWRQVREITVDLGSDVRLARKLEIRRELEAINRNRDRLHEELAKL
# Sequence of phosphoglycerate mutase (Leishmania major) (Q4Q090 1-553): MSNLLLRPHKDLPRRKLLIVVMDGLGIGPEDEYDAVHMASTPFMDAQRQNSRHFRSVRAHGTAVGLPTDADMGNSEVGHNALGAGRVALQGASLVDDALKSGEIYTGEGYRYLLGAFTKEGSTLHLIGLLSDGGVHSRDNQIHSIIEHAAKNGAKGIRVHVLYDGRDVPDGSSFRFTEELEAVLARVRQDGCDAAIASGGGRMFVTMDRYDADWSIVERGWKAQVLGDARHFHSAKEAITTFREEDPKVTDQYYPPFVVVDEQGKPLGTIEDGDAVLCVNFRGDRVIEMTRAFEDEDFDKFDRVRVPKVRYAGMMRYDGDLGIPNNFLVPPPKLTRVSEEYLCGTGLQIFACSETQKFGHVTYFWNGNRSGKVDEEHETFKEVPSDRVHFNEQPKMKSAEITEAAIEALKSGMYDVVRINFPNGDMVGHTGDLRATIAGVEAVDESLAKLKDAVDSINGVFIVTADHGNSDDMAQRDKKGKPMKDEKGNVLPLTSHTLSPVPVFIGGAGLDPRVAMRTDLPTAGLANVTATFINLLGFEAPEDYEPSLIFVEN
# Sequence of Peptidyl-prolyl cis-trans isomerase NIMA-interacting 1 (Homo sapiens) (Q13526 whole entry, looked up): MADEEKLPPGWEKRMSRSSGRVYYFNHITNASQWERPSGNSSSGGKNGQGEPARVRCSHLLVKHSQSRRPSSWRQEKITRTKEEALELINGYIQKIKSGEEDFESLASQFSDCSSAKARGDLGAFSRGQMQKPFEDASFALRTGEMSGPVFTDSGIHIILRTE
# Sequence of Phosphoglycerate kinase, glycosomal (Trypanosoma brucei brucei) (P07378 whole entry, looked up): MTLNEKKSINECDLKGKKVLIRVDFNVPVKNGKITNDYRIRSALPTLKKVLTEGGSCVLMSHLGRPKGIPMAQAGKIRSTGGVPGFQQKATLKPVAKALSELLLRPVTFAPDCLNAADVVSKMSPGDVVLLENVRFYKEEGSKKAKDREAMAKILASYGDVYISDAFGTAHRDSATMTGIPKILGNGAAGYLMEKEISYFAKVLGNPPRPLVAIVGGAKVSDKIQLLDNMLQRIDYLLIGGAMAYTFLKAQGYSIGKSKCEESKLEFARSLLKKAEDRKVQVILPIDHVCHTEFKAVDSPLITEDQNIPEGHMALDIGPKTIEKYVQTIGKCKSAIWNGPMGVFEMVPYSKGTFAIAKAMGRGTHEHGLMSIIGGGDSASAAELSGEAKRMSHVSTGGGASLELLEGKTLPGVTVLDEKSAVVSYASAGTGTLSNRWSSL
# Sequence of Thyrotropin-releasing hormone receptor (Homo sapiens) (P34981 whole entry, looked up): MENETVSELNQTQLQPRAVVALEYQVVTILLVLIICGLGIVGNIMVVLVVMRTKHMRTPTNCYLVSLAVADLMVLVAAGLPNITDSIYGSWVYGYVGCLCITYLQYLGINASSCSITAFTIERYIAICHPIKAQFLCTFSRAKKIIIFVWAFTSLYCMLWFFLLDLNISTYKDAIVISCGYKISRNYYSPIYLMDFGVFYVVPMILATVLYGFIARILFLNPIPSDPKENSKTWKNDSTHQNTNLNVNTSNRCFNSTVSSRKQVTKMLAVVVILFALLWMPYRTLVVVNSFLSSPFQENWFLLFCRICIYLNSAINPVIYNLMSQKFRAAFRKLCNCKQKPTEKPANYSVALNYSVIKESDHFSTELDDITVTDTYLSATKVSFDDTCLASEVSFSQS
# Sequence of Galactokinase (Homo sapiens) (P51570 whole entry, looked up): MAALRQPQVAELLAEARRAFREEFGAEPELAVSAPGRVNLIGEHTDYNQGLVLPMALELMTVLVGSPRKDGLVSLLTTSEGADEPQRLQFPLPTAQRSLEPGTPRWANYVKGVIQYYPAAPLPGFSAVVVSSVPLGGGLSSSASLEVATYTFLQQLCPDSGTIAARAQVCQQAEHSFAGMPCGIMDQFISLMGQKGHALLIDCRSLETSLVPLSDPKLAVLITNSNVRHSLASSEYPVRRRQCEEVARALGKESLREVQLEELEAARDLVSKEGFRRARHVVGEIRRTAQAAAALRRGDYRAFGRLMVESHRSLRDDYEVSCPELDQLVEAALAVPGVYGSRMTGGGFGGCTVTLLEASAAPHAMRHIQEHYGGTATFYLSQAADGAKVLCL
compound,measurement,setting,value
COc1cc2c(cc1O)CC[C@@H]1[C@@H]2CC[C@]2(C)[C@@H](O)CC[C@@H]12,Potency,[1],inactive
same,outcome,[2],inactive
same,Potency,[3],inactive
same,outcome,[4],inactive
same,outcome,[5],inactive
same,outcome,[6],inactive
same,outcome,[7],inactive
same,outcome,[8],inactive
same,Potency,[9],inactive
same,Potency,[10],inactive
COc1cc(-c2ccc(=O)[nH]n2)ccc1OC(F)F,activation,[11],-0.438%
same,outcome,[12],inactive
same,outcome,[13],inactive
same,outcome,[14],inactive
CN=C(NC#N)NCCSCc1csc(N=C(N)N)n1,outcome,[15],inactive
same,Potency,[9],inactive
same,outcome,[14],inactive
CCCCN1CCCC1C(=O)Nc1c(C)cc(C)cc1C (configuration not stated),outcome,[15],inactive
same,Potency,[9],inactive
CCn1cc(C(=O)O)c(=O)c2cnc(N3CCCC3)nc21,outcome,[15],inactive
same,Potency,[9],inactive
CCCN1CCCC[C@H]1C(=O)Nc1c(C)cccc1C,outcome,[15],inactive
same,Potency,[9],inactive
CC(=O)Oc1ccc(C(=C2CCCCC2)c2ccc(OC(C)=O)cc2)cc1,outcome,[15],inactive
same,Potency,[9],inactive
Cc1cccn2c(=O)c(-c3nnn[nH]3)cnc12,outcome,[15],inactive
same,Potency,[9],inactive
CCCCCCCCCCCCCCCCOP(=O)([O-])OCC[N+](C)(C)C,outcome,[15],inactive
same,Potency,[9],inactive
NC(=O)C(=O)N/N=C/c1ccc([N+](=O)[O-])o1,outcome,[15],inactive
same,Potency,[9],inactive
CC(=O)c1ccc2c(c1)N(CCCN1CCC(CCO)CC1)c1ccccc1S2,outcome,[15],inactive
same,Potency,[9],inactive
CC(=O)N(O)CCCCCNC(=O)CCC(=O)N(O)CCCCCNC(=O)CCC(=O)N(O)CCCCCN,outcome,[15],inactive
same,Potency,[9],inactive
CN1CCC(=C2c3ccccc3Sc3ccccc32)CC1,outcome,[15],inactive
same,Potency,[9],39.8 µM (active)
NCCc1ccn[nH]1,outcome,[15],inactive
same,Potency,[9],inactive
Cc1c(C(C)C)c(=O)n(-c2ccccc2)n1C,outcome,[15],inactive
same,Potency,[9],inactive
COCc1c(C(C)C)nc(C(C)C)c(/C=C/[C@@H](O)C[C@@H](O)CC(=O)O)c1-c1ccc(F)cc1,outcome,[15],inactive
same,Potency,[9],inactive
CN1CCN(C(c2ccccc2)c2ccccc2)CC1,outcome,[15],inactive
same,Potency,[9],inactive
CCN(CC)C(=O)N1CCN(C)CC1,outcome,[15],inactive
same,Potency,[9],inactive
CCCOC(C(=O)OC1CCN(C)CC1)(c1ccccc1)c1ccccc1,outcome,[15],inactive
same,Potency,[9],inactive
NC(CO)(CO)CO,outcome,[15],inactive
same,Potency,[9],inactive
CC(C)(CO)[C@@H](O)C(=O)NCCCO,outcome,[15],inactive
same,Potency,[9],inactive
same,outcome,[14],inactive
CCN1CCC[C@H]1CNC(=O)c1c(OC)ccc(Br)c1OC,outcome,[15],inactive
same,Potency,[9],inactive
same,outcome,[14],inactive
CCCCC1=NC2(CCCC2)C(=O)N1Cc1ccc(-c2ccccc2-c2nn[nH]n2)cc1,outcome,[15],inactive
same,Potency,[9],inactive
COC(=O)[C@@H]1CC2=CC(=O)CC[C@]2(C)[C@@]23O[C@@H]2C[C@@]2(C)[C@@H](CC[C@@]24CCC(=O)O4)[C@H]13,outcome,[15],inactive
same,Potency,[9],inactive
CC(=O)OCC(=O)[C@@]1(OC(C)=O)[C@@H](C)C[C@H]2[C@@H]3C[C@H](F)C4=CC(=O)C=C[C@]4(C)[C@@]3(F)[C@@H](O)C[C@@]21C,outcome,[15],inactive
same,Potency,[9],inactive
C[C@@H](CN(C)C)CN1c2ccccc2Sc2ccccc21,outcome,[15],inactive
same,Potency,[9],inactive
CC(=O)N/N=C/c1ccc([N+](=O)[O-])o1,outcome,[15],inactive
same,Potency,[9],inactive
CCOc1ccc(NC(=O)CC(C)O)cc1 (configuration not stated),outcome,[15],inactive
same,Potency,[9],inactive
CC(=O)Nc1c(I)cc(I)c(C(=O)O)c1I,outcome,[15],inactive
same,Potency,[9],inactive
CCCCCCCCCCCCCCCC[N+](C)(C)CCN(Cc1ccc(OC)cc1)c1ncccn1,outcome,[15],inactive
same,Potency,[9],31.6 µM (active)
CCOC(=O)COc1ccc2c(C)c(CCN(CC)CC)c(=O)oc2c1Cl,outcome,[15],inactive
same,Potency,[9],inactive
CC(C)N=C(N)/N=C(\N)Nc1ccc(Cl)cc1,outcome,[15],inactive
same,Potency,[9],inactive
C[C@@H]1CN(CCCn2c3ccccc3c3ccccc32)C[C@H](C)N1,outcome,[15],inactive
same,Potency,[9],inactive
same,outcome,[14],inactive
CCN(CC)CCNC(=O)COc1ccc(Cl)cc1,outcome,[15],inactive
same,Potency,[9],inactive
